From PubChem BioAssay (NCI)
About 79,000 compounds went through this panel and 15% of them were active in at least one assay; those are over-represented in the sample as a whole. Values without a mark were called inactive. Calls of active or inactive are those of the source. Cut-off read from the data, not from the text of the source: active = growth inhibition above about 70%; inactive = the rest.

Experiments:
[1] = NCI Yeast Anticancer Drug Screen. Data for the rad50 strain (AID 155);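 note: 0% = growth of vehicle-only cultures of the same strain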; conditions: S. cerevisiae rad50 strain growth inhibition; at 50.0 µM; active compounds read high
How it was run: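 A DNA repair-deficient yeast mutant serves as the test organism; compound-induced growth inhibition is calculated against vehicle-treated cells.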

[2] = NCI Yeast Anticancer Drug Screen. Data for the mec2-1 strain (AID 157); conditions: S. cerevisiae mec2-1 strain, at 50.0 µM, active compounds read high
How it was run: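 Each compound was tested on mec2-1 yeast, a strain altered in DNA damage repair or cell cycle control. Growth inhibition is reported relative to vehicle.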

[3] = NCI Yeast Anticancer Drug Screen. Data for the sgs1 mgt1 strain (AID 161);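 note: 0% = growth of cultures given vehicle only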; conditions: S. cerevisiae sgs1 mgt1 strain, at 50.0 µM, active compounds read high
How it was run: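 Mutant yeast exposed to compound; growth scored against vehicle-only wells.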

[4] = NCI Yeast Anticancer Drug Screen. Data for the cln2 rad14 strain (AID 165);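 note: 0% = growth equal to vehicle treated cultures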; conditions: S. cerevisiae cln2 rad14 strain, at 50.0 µM, active compounds read high
How it was run: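 Test compounds were added to cln2 rad14 yeast cultures; inhibition of growth was then determined by comparison with vehicle treatment.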

[5] = NCI Yeast Anticancer Drug Screen. Data for the bub3 strain (AID 167); conditions: S. cerevisiae bub3 mutant strain, at 50.0 µM, active compounds read high
How it was run: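 Inhibition values come from growth of compound-treated mutant yeast normalised to vehicle-treated controls.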

[6] = NCI Yeast Anticancer Drug Screen. Data for the mlh1 rad18 strain (AID 175); conditions: S. cerevisiae mlh1 rad18 strain growth inhibition; at 50.0 µM; active compounds read high
How it was run: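 Inhibition values reflect reduced growth of mutant yeast versus vehicle-treated controls following compound exposure; the mutations affect DNA damage repair.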

SMILES | growth inhibition [1] [%] | growth inhibition [2] [%] | growth inhibition [3] [%] | growth inhibition [4] [%] | growth inhibition [5] | growth inhibition [6] [%]
OCc1cccc(F)c1 | -15.4 | -42.6 | -31.4 | 8.1 | -21.4% | -5.35
CN(Cc1ccccc1)C(=O)c1ccc(C(=O)N(C)Cc2ccccc2)cc1 | 1.75 | -1.65 | 19.4 | -3.95 | 35.1% | 40.2
CCCCCC(=O)C(CCCC)C(=O)OCC (stereo unspecified) | -6.15 | -0.1 | -25.2 | 2.6 | -12% | -33.5
C(=N\NC1=NCCN1)/c1ccccc1 | -1.35 | -9.05 | 5.6 | -36.8 | -7.4% | 13.3
CCC1(C2C=COC=C2)NC(=O)NC1=O (stereo unspecified) | -14.1 | 3.8 | -8.35 | 6.45 | -4.75% | -2
COc1ccc(-n2[nH]c3c(cnc4ccccc43)c2=O)cc1 | 6.35 | -33.9 | -33 | -10.8 | -22.8% | 2
CC1=NC(C(N)=O)C(=O)N1 (stereo unspecified) | -35 | -23.4 | -15.3 | -30.4 | -8.8% | -0.65
O=C(c1ccncc1)n1nc(-c2ccccc2)c(N=Nc2ccccc2[N+](=O)[O-])c1-c1ccccc1 | -1.75 | -16.8 | -9.3 | 1.65 | 30.3% | 1
O=C(Nc1ccc2ncccc2c1)Nc1ccc2ncccc2c1 | 12.9 | -12.8 | 4.2 | -4.85 | -10.4% | 21.4
Cc1c(C)c2cc(Br)ccc2[nH]c1=O | 18.9 | -6.2 | -10.2 | 6.45 | 6.7% | 2.45
Cc1ccc2nc3c(C)cc(=O)cc-3sc2c1 | 41.1 | 34.6 | 36.5 | 44.9 | 74.5% (active) | 43.6
CCCC1(c2ccccc2)CNC(=O)NC1 | -3.8 | 19.5 | 1.8 | -9 | 3.25% | -2.95
O=NNc1ccc(Oc2ccccc2)cn1 | 15.4 | -13.5 | -7.9 | -9 | -19.8% | -1.85
CCOC(C)=N | 3.1 | -29.4 | 7.3 | -6.85 | -9.7% | 3.35
N#Cc1ccc(OC(=O)Nc2ccccc2C(F)(F)F)cc1 | 2.4 | -18.9 | -5.2 | -2.1 | -14.9% | -0.85
CC1CCOC(/C=C/c2ccccc2)O1 (stereo unspecified) | -7.9 | -6.7 | 5.7 | 30.1 | 40.8% | -1.75
O=S(=O)(O)C(O)c1ccncc1 (stereo unspecified) | -38.2 | -41 | -6.15 | -1.8 | -4.25% | -22.7
CCOCCC(O)CC (stereo unspecified) | 3.3 | -31.2 | -4.9 | 17.7 | 9.8% | 14

SMILES | growth inhibition [1] [%] | growth inhibition [2] [%] | growth inhibition [3] [%] | growth inhibition [4] [%] | growth inhibition [5] | growth inhibition [6] [%]
CCOC(=O)C1=C(C)NC(C)=C(C(=O)OCC)C1 | 14.9 | -5.8 | -1.5 | -41.1 | 31.1% | 13.5
CN(C)c1ccc(C(=N)c2ccc(N(C)C)cc2)cc1 | -3.85 | 4.9 | -6 | -35.5 | 5.45% | -0.15
OC(CC1CCCC(CC(O)c2ccccc2)N1CCc1ccccc1)c1ccccc1 (stereo unspecified) | 24.8 | -1.3 | 22.4 | 35.4 | 38.2% | 21.2
CN(C)CCC(=O)c1cccnc1 | 9.9 | -17.1 | -3.35 | -4.8 | 5.65% | -1.2
COC(=O)/C(=N\O)C(C(=O)C=C(C)C)C(=O)C(=O)Nc1ccccc1C (stereo unspecified) | -5.8 | -21.6 | -8.35 | 7.4 | -14.1% | -18.1
CC(=O)NC1(C)C(C)C2CC1C(C)C2(C)C (stereo unspecified) | 13.2 | -13.8 | -44 | -0.55 | -30.6% | -34.6
COc1cc(C(C)=O)cc(OCc2ccccc2)c1OC | -2.85 | 15.7 | 18.2 | -13.1 | 15.4% | 7.25
O=C1C(Cl)C(c2cccc(O)c2)N1n1cnc2ccccc2c1=O (stereo unspecified) | -25.1 | -4.15 | -7.5 | -8 | -19.4% | -0.95
Cc1ccc(NC(=S)N/C=C(\c2ccccc2)S(=O)Cc2ccccc2)c(C)c1 (stereo unspecified) | 8 | -22.1 | -8 | 15.7 | 14.1% | 1.8
Cc1ccc2snc(C(=O)O)c2c1[N+](=O)[O-] | 16.7 | 0.65 | 4.1 | -1.65 | -13.6% | 8.6
COc1ccc(/C=C2\N=C(c3ccc([N+](=O)[O-])cc3)OC2=O)cc1 | -2.7 | -6 | -8.35 | -9.5 | 0.55% | 18.4
COc1cccc(/C(Cl)=C(\C=O)c2cccc(OC)c2)c1 | 12.8 | 19.1 | 2.2 | 10.7 | 34% | -10.1
O=C(O)c1nc(Cl)c(Cl)[nH]c1=O | -15.3 | -29.6 | 8.6 | -65.6 | 2.5% | 3.6
Fc1c(F)c(F)c(-c2nnc(-c3c(F)c(F)c(F)c(F)c3F)o2)c(F)c1F | -2.45 | 2.75 | -8.75 | -56.8 | 9.3% | 4.25
O=C(CC(c1ccccc1)C(Br)(c1ccccc1)[N+](=O)[O-])c1ccccc1 (stereo unspecified) | 11.8 | -0.45 | -2.75 | 22.2 | -3.4% | -5.8
CCCc1nc(N)nc(C(=O)Nc2cccc(C(F)(F)F)c2)c1CC | -15.2 | -19.4 | 5.1 | 4.05 | 2.15% | -8.25
Cc1ccc(N=Nc2c(C)nn(-c3ccccc3)c2C)c(Br)c1 | 26.6 | 10.8 | 47.5 | 4.1 | 18.9% | 38.6
CCC1CCCC1=O (stereo unspecified) | -8.75 | -10.1 | -9.9 | 8.6 | 10.4% | -8.55
